Results taken from PubChem BioAssay (NCATS).
Inconclusive results are not listed. A call without a number means that no potency is given here. Calls of active or inactive are those of the source. Calls follow the shape of the dose curve; as a rule, active = well fitted curve in the direction sought with a large enough effect; inconclusive = small, poorly fitted or top-dose-only effect, or another doubt; inactive = no such curve, though single readings can be large; an effect the other way counts as inactive or inconclusive.

Columns and labels:
[1] = qHTS of pediatric cancer cell lines to identify multiple opportunities for drug repurposing: Confirmatory screen for NB1643 cells (AID 1347109); also: nearly all actives have a fitted effect of over 45% in size; also: potency is read from the fitted curve at half-maximal effect
Summary of the method: (§1)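 Viability after 48 h compound treatment at 37C, 500-1,000 cells/well, read as ATP luminescence with CellTiter-Glo. Primary screens used 11-point (MIPE, 0.78 nM-46 µM) or 8-point (NPC, 0.59 nM-46 µM) final concentrations; follow-up screens used 11-point dilutions.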

[2] = qHTS of pediatric cancer cell lines to identify multiple opportunities for drug repurposing: Confirmatory screen for A673 cells (AID 1347110); also: nearly all actives have a fitted effect of over 65% in size; also: potency is read from the fitted curve at half-maximal effect
Summary of the method: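 Viability was read as ATP luminescence (CellTiter-Glo) after 48 h of compound exposure at 37 C in A673 cells seeded at 500-1,000/well. Titrations reached 46 uM final, with 11 points in the confirmatory screen. Concentration-response curves were fitted directly.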

[3] = qHTS of pediatric cancer cell lines to identify multiple opportunities for drug repurposing: Confirmatory screen for SK-N-MC cells (AID 1347111);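 also: cells exposed to compound for 48 h before the readout; nearly all actives have a fitted effect of over 70% in size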; also: potency is read from the fitted curve at half-maximal effect
Summary of the method: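 SK-N-MC cells at 500-1,000 cells/well in growth media were pre-incubated 5 h, then exposed to compounds at 11-point dilutions for 48 h at 37 degrees C, 5% CO2. Viability was read as CellTiter-Glo luminescence.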

[4] = qHTS of pediatric cancer cell lines to identify multiple opportunities for drug repurposing: Confirmatory screen for BT-12 cells (AID 1347112); also: nearly all actives have a fitted effect of over 55% in size; also: potency is read from the fitted curve at half-maximal effect
Summary of the method: as §1

[5] = qHTS of pediatric cancer cell lines to identify multiple opportunities for drug repurposing: Confirmatory screen for LAN-5 cells (AID 1347113); also: nearly all actives have a fitted effect of over 65% in size; also: potency is read from the fitted curve at half-maximal effect
Summary of the method: as §1

[6] = qHTS of pediatric cancer cell lines to identify multiple opportunities for drug repurposing: Confirmatory screen for DAOY cells (AID 1347114); also: nearly all actives have a fitted effect of over 65% in size; also: potency is read from the fitted curve at half-maximal effect
Summary of the method: (§2)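 Viability measured as metabolically active cells via CellTiter-Glo luminescence following 48 hours of compound exposure, 11-point dilutions in confirmatory testing. 500-1,000 cells/well plated 5 hours before dosing; controls were DMSO and 2.3 µM bortezomib.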

[7] = qHTS of pediatric cancer cell lines to identify multiple opportunities for drug repurposing: Confirmatory screen for NB-EBc1 cells (AID 1347115); also: nearly all actives have a fitted effect of over 45% in size; also: potency is read from the fitted curve at half-maximal effect
Summary of the method: as §1

[8] = qHTS of pediatric cancer cell lines to identify multiple opportunities for drug repurposing: Confirmatory screen for SJ-GBM2 cells (AID 1347116); also: nearly all actives have a fitted effect of over 60% in size; also: potency is read from the fitted curve at half-maximal effect
Summary of the method: as §2

[9] = qHTS of pediatric cancer cell lines to identify multiple opportunities for drug repurposing: Confirmatory screen for BT-37 cells (AID 1347117); also: nearly all actives have a fitted effect of over 55% in size; also: potency is read from the fitted curve at half-maximal effect
Summary of the method: as §1

[10] = qHTS of pediatric cancer cell lines to identify multiple opportunities for drug repurposing: Confirmatory screen for Rh18 cells (AID 1347125); also: nearly all actives have a fitted effect of over 55% in size; also: potency is read from the fitted curve at half-maximal effect
Summary of the method: as §1

[11] = qHTS of pediatric cancer cell lines to identify multiple opportunities for drug repurposing: Confirmatory screen for Saos-2 cells (AID 1347127); also: nearly all actives have a fitted effect of over 60% in size; also: potency is read from the fitted curve at half-maximal effect
Summary of the method: as §1

[12] = qHTS of pediatric cancer cell lines to identify multiple opportunities for drug repurposing: Confirmatory screen for OHS-50 cells (AID 1347128);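 also: compound exposure lasted 48 h at 37 degrees C; nearly all actives have a fitted effect of over 55% in size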; also: potency is read from the fitted curve at half-maximal effect
Summary of the method: as §1

[13] = qHTS of pediatric cancer cell lines to identify multiple opportunities for drug repurposing: Confirmatory screen for SK-N-SH cells (AID 1347129); also: nearly all actives have a fitted effect of over 60% in size; also: potency is read from the fitted curve at half-maximal effect
Summary of the method: as §1

[14] = qHTS of pediatric cancer cell lines to identify multiple opportunities for drug repurposing: Confirmatory screen for MG 63 (6-TG R) cells (AID 1347119); also: nearly all actives have a fitted effect of over 55% in size; also: potency is read from the fitted curve at half-maximal effect
Summary of the method: as §1

[15] = qHTS of pediatric cancer cell lines to identify multiple opportunities for drug repurposing: Confirmatory screen for U-2 OS cells (AID 1347122); also: nearly all actives have a fitted effect of over 65% in size; also: potency is read from the fitted curve at half-maximal effect
Summary of the method: as §1

[16] = qHTS of pediatric cancer cell lines to identify multiple opportunities for drug repurposing: Confirmatory screen for Rh41 cells (AID 1347123); also: nearly all actives have a fitted effect of over 60% in size; also: potency is read from the fitted curve at half-maximal effect
Summary of the method: as §1

[17] = qHTS of pediatric cancer cell lines to identify multiple opportunities for drug repurposing: Confirmatory screen for control Hh wild type fibroblast cells (AID 1347121); also: nearly all actives have a fitted effect of over 70% in size; also: potency is read from the fitted curve at half-maximal effect
Summary of the method: as §1

[18] = qHTS of pediatric cancer cell lines to identify multiple opportunities for drug repurposing: Confirmatory screen for RD cells (AID 1347124)
Summary of the method: as §1

[19] = qHTS of pediatric cancer cell lines to identify multiple opportunities for drug repurposing: Confirmatory screen for TC32 cells (AID 1347118); also: nearly all actives have a fitted effect of over 65% in size
Summary of the method: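 Measured quantity: luminescence from CellTiter-Glo, reflecting metabolically active TC32 cells following 48 h of compound. Curves came straight from multi-point titrations, with 8 or 11 points in primary and 11 in confirmatory screening.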

SMILES	Potency [1]	Potency [2]	Potency [3]	Potency [4]	Potency [5]	Potency [6]	Potency [7]	Potency [8]	Potency [9]	Potency [10]	Potency [11]	Potency [12]	Potency [13]	Potency [14]	Potency [15]	Potency [16]	Potency [17]	Potency [18]	Potency [19]
CN[C@@H]1CN(c2ccc3c(=O)c(C(=O)O)cn(-c4nccs4)c3n2)C[C@@H]1OC	1.82 µM (active)	1.29 µM (active)	1.44 µM (active)	9.1 µM (active)	1.82 µM (active)	11.5 µM (active)	0.811 µM (active)	10.2 µM (active)	2.57 µM (active)	14.4 µM (active)	inactive	6.44 µM (active)	7.24 µM (active)						
CCNC(=O)c1noc(-c2cc(C(C)C)c(O)cc2O)c1-c1ccc(CN2CCOCC2)cc1	0.0737 µM (active)	0.0522 µM (active)	0.0827 µM (active)		0.0522 µM (active)		0.293 µM (active)	0.208 µM (active)	0.0827 µM (active)	0.0928 µM (active)	0.131 µM (active)	0.147 µM (active)	0.132 µM (active)	0.147 µM (active)	0.117 µM (active)	0.0465 µM (active)			
CC1C(=O)OC2C(O)C34C5CC(C(C)(C)C)C36C(OC(=O)C6O)OC4(C(=O)O5)C12O (stereo unspecified)	inactive	18.5 µM (active)	inactive	inactive	inactive	inactive	inactive	inactive	inactive	inactive	inactive	inactive	inactive	inactive	inactive	inactive	inactive	inactive	
CO[C@H]1/C=C\O[C@@]2(C)Oc3c(C)c(O)c4c(O)c(c5c(nc6cc(C)ccn65)c4c3C2=O)NC(=O)C(C)=CC=C[C@H](C)[C@H](O)[C@@H](C)[C@@H](O)[C@@H](C)[C@H](OC(C)=O)[C@H]1C	inactive	inactive		inactive	inactive	inactive	inactive	inactive	inactive	inactive	inactive		inactive	inactive	inactive		inactive		
CCC[C@H](Nc1nc(-c2ccc(NC(=O)NCC)c(OC)c2)ncc1C)c1cccnc1	0.165 µM (active)	0.233 µM (active)			0.414 µM (active)	0.0827 µM (active)	0.329 µM (active)		0.329 µM (active)	inactive	0.208 µM (active)	0.329 µM (active)	inactive		0.233 µM (active)		inactive		
Cc1cccc(-c2[nH]c(C(C)(C)C)nc2-c2ccc3c(c2)OCO3)n1		13.1 µM (active)	7.37 µM (active)	11.7 µM (active)	2.61 µM (active)				8.27 µM (active)	inactive							8.27 µM (active)		
OCCn1cc(-c2ccc3c(c2)CCC3=NO)c(-c2ccncc2)n1	inactive			inactive		inactive	inactive		inactive	inactive		inactive	inactive	inactive			inactive		
CC1CNc2c(cccc2S(=O)(=O)N[C@@H](CCCN=C(N)N)C(=O)N2CC[C@@H](C)C[C@@H]2C(=O)O)C1 (stereo partly specified)		inactive	20.8 µM (active)	inactive		inactive	inactive		inactive	inactive		inactive	inactive	inactive	inactive	inactive	inactive		
CC(C)CN(C[C@H](O)[C@H](Cc1ccccc1)NC(=O)O[C@H]1CCOC1)S(=O)(=O)c1ccc(N)cc1	inactive			inactive	inactive	inactive		inactive	inactive	inactive	inactive	inactive	inactive	8.27 µM (active)	inactive	inactive	inactive		
CC(=O)N1CCN(c2ccc(OCc3nn(C)c(C)c3-c3cccc4c(CCCOc5cc(C)c(Cl)c(C)c5)c(C(=O)O)n(Cc5cccnc5)c34)cc2)CC1	inactive	18.5 µM (active)		inactive	inactive	inactive				inactive			inactive		inactive		inactive	inactive	
O=C(CC12CC3CC(CC(C3)C1)C2)Nc1cccc2nc(NCCNCCO)ccc12	inactive		23.3 µM (active)		inactive		inactive			inactive			inactive	inactive		13.1 µM (active)	inactive		
CC(C)C[C@@H](C(=O)N[C@H](C(=O)OC1CCCC1)c1ccccc1)[C@H](O)C(=O)NO	20.8 µM (active)		20.8 µM (active)	inactive		18.5 µM (active)	inactive			inactive	5.85 µM (active)			20.8 µM (active)		11.7 µM (active)	inactive		
Cc1ccccc1-n1c(Cn2nc(-c3cccc(O)c3)c3c(N)ncnc32)nc2cccc(C)c2c1=O	inactive	7.37 µM (active)		inactive	inactive					inactive	inactive	inactive	inactive				inactive		inactive
O=C1Nc2ccc(I)cc2C1=Cc1cc(Br)c(O)c(Br)c1		11.7 µM (active)	inactive	inactive		inactive	inactive	inactive	inactive	inactive	inactive		inactive	inactive		inactive			
